TcdB inh = TcdB glycohydrolase inhibitors, primary screen, biochemical, single point, plate reader; Toxin B (Clostridioides difficile), P18177; TcdB glycohydrolase enzymatic assay; inhibition, % at 9.99 µM; actives 0.24% (n = 350,000); in the data active = inhibition above about 10%
GDH-TPI counter-1 = GDH-TPI coupling enzyme inhibitors, primary screen, artefact control for M. tuberculosis FBA inhibitor project, biochemical, absorbance, full deck. inhibition, % at 4.8 µM. AID 588335, 2011. GDH-TPI coupled enzyme counterscreen, NADH absorbance. actives 1.2% (n = 360,000); in the data active = inhibition above about 30%
Y pestis TopoI = Yersinia pestis topoisomerase I inhibitors, primary screen, biochemical, cleavage product accumulation, plate reader, single point; DNA topoisomerase I (Yersinia pestis CO92); Y. pestis Topo-I cleavage product accumulation; activity, % at 10 µM; actives 0.064% (n = 360,000); AID 504884, 2011; in the data active = activity above about 50%, passing the limit was not always enough
FBA Mtb inh = Mtb FBA enzyme inhibitors, primary screen, biochemical, fluorescence, strain H37Rv; actives 2.3% (n = 360,000); AID 588726, 2011; purified M. tuberculosis FBA, fluorescence read-out; inhibition, % at 1 µM; Fructose-bisphosphate aldolase (Mycobacterium tuberculosis (strain ATCC 25618 / H37Rv)), …
Target sequence (P9WQA3 whole entry, looked up): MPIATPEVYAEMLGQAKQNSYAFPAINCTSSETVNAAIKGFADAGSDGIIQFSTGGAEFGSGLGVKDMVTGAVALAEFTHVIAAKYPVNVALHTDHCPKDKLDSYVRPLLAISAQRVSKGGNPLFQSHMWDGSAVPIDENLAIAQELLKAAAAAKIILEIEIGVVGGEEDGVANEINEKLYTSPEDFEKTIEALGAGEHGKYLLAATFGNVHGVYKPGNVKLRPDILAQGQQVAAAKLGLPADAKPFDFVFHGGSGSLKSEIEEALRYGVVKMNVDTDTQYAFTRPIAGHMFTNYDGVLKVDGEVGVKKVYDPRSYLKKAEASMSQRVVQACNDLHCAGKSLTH
PrPC TRFRET = inhibitors of human cell surface prion protein PrPC, primary screen, cell-based, TR-FRET; TR-FRET read-out; Major prion protein (Homo sapiens), P04156; actives 0.43% (n = 370,000); AID 720596, 2013; inhibition, % at 13.8 µM; in the data active = inhibition above about 24%
Mtb FBA inh conf = M. tuberculosis aldolase blockers, biochemical, fluorescence, strain H37Rv, confirmation. shares compounds with FBA Mtb inh. purified M. tuberculosis FBA, fluorescence read-out. inhibition, % at 1 µM. actives 78% (n = 5,600). AID 651616, 2012
GDH-TPI counter-2 = GDH-TPI coupling enzyme inhibitors, artefact control for M. tuberculosis FBA inhibitor project, biochemical, fluorescence, high throughput | shares compounds with FBA Mtb inh | GDH-TPI coupled enzyme counterscreen | inhibition, % at 1 µM | actives 81% (n = 5,600) | AID 652141, 2013; in the data active = inhibition above about 10%
GDH-TPI DR = GDH-TPI coupling enzyme inhibitors, dose response, artefact control for M. tuberculosis FBA inhibitor project, biochemical, fluorescence, IC50; shares compounds with FBA Mtb inh; GDH-TPI coupled enzyme assay, artifact counterscreen; IC50, µM; actives 79% (n = 170); call rule not given here
Of the large screens only hits and unclear results are named; the others gave an inactive call (follow-up assays come after a bar, where shown). Compounds with a hit are over-represented: about 3.2% of the library has one in this group of screens. Rule as the data show it, unless noted: active = inhibition above about 27%; inactive = the rest.

C[C@H]1CN([C@@H](C)CO)C(=O)Cc2cc(NS(=O)(=O)c3ccccc3)ccc2O[C@@H]1CN(C)Cc1ccc(C(=O)O)cc1	none (no result: GDH-TPI counter-1, Y pestis TopoI, FBA Mtb inh, PrPC TRFRET)
CC1(C(=O)N(CC(=O)NC2CCCC2)Cc2ccco2)CC(=O)N=C2C=CC=CN21 (configuration not stated)	FBA Mtb inh 65 (no result: TcdB inh) | Mtb FBA inh conf 118 | GDH-TPI counter-2 72
CCOc1cc(/C=N/N=C2/NC(=O)C(CC(=O)O)S2)ccc1OS(=O)(=O)c1ccc(C)cc1 (configuration not stated)	none
COCC#Cc1cnc2c(c1)C(=O)N([C@@H](C)CO)C[C@H](C)[C@H](CN(C)C(=O)NC1CCCC1)O2	none (no result: GDH-TPI counter-1, Y pestis TopoI, FBA Mtb inh, PrPC TRFRET)
COC(=O)CSc1nc2sc3c(c2c(=O)n1-c1ccc(OC)cc1)CCN(C)C3	none
COc1ccc(-c2cc(-c3cccnc3)c(C#N)c(N)n2)cc1	FBA Mtb inh 71.4 | Mtb FBA inh conf 134.7 | GDH-TPI counter-2 105.7
CC1CCc2sc(C(=O)NN)cc2C1 (configuration not stated)	none
C[C@@H]1CCCCO[C@H](CN(C)C(=O)C2CCCCC2)[C@H](C)CN([C@H](C)CO)C(=O)c2cc(NS(=O)(=O)c3ccc(Cl)cc3)ccc2O1	none (no result: GDH-TPI counter-1, Y pestis TopoI, FBA Mtb inh, PrPC TRFRET)
N#Cc1c(-c2cccs2)cc(-c2cccnc2)nc1N	FBA Mtb inh 87.5 (no result: TcdB inh) | Mtb FBA inh conf 102.3 | GDH-TPI counter-2 80.8
OC[C@@H]1[C@@H](c2ccc(F)cc2)C(c2ccccc2)=NN1c1ccccc1	FBA Mtb inh 29 | Mtb FBA inh conf 48 | GDH-TPI counter-2 45
CC(C)NC(=O)N(C)C[C@@H]1Oc2ccc(NC(=O)CCC(F)(F)F)cc2CC(=O)N([C@H](C)CO)C[C@H]1C	none (no result: GDH-TPI counter-1, Y pestis TopoI, FBA Mtb inh, PrPC TRFRET)
CN1CCN(C(=O)Nc2cccc3ccccc23)CC1	FBA Mtb inh 40 | Mtb FBA inh conf inactive | GDH-TPI counter-2 inactive
O=C(N/N=C/c1c(O)n(CCc2ccc(F)cc2)c(=O)[nH]c1=O)c1ccncc1	none
COc1ccc(/C=N/n2cnc3c([nH]c4ccc(C)cc43)c2=O)cc1CN1CCCC1	none
COc1cccc(-c2nn(-c3ccc(F)cc3)cc2C(=O)NCC2CCCO2)c1 (configuration not stated)	FBA Mtb inh 47 | Mtb FBA inh conf active | GDH-TPI counter-2 active
CCCc1cc(=O)oc2cc(OC3CCCCC3=O)ccc12 (configuration not stated)	FBA Mtb inh 45 | Mtb FBA inh conf inactive | GDH-TPI counter-2 22
CCN(CC)c1nc2ccccc2[nH]c1=O	none
CN(CC(=O)NCc1ccccc1)CC(=O)Nc1ccc(Cl)c(C(F)(F)F)c1	FBA Mtb inh 34.3 | Mtb FBA inh conf 92.5 | GDH-TPI counter-2 73.2
COc1ccccc1-c1cc(-c2ccc(O)cc2)nc(N)c1C#N	FBA Mtb inh 66.4 | Mtb FBA inh conf 139.9 | GDH-TPI counter-2 109.2
COc1ccc(S(=O)(=O)Nc2ccc3c(c2)CC(=O)N([C@H](C)CO)C[C@@H](C)[C@@H](CN(C)CC2CCCCC2)O3)cc1	none (no result: GDH-TPI counter-1, Y pestis TopoI, FBA Mtb inh, PrPC TRFRET)
CCCCn1c(NC(=O)c2ccco2)c(C(=O)OCC)c2nc3ccccc3nc21	FBA Mtb inh 79.8 (no result: TcdB inh) | Mtb FBA inh conf inactive | GDH-TPI counter-2 inactive
Cc1ccc(-c2cc(C(=O)NCC3(N(C)C)CCCCC3)c3ccccc3n2)o1	FBA Mtb inh 29 | Mtb FBA inh conf inactive | GDH-TPI counter-2 16
c1cc(-c2cc3nc(NCC4CC4)ccn3n2)ccc1OCCN1CCOCC1	FBA Mtb inh 36.9 | Mtb FBA inh conf 68.8 | GDH-TPI counter-2 71.6
CCC(=O)N(C)C[C@@H]1Oc2cc(C#Cc3ccncc3)ccc2S(=O)(=O)N([C@@H](C)CO)C[C@H]1C	none (no result: GDH-TPI counter-1, Y pestis TopoI, FBA Mtb inh, PrPC TRFRET)
Cc1cccc(Cc2c(C)nc3c(C(=O)NCc4ccco4)cnn3c2C)c1	FBA Mtb inh 31.4 (no result: TcdB inh) | Mtb FBA inh conf 194.3 | GDH-TPI counter-2 148.5
S=c1[nH]ncn1/N=C/c1ccccc1	none (no result: TcdB inh)
CCCc1cc(=O)oc2cc(C)cc(OCC(=O)N3CCC(C(N)=O)CC3)c12	FBA Mtb inh 39 | Mtb FBA inh conf 85 | GDH-TPI counter-2 81
Cn1c(=O)c2cc(NC(=O)NCc3ccc(Cl)cc3Cl)ccc2n1Cc1ccc(F)cc1	FBA Mtb inh 89 | Mtb FBA inh conf active | GDH-TPI counter-2 165
Cc1noc(C)c1NC(=O)Nc1ccc2c(c1)C(=O)N([C@H](C)CO)C[C@H](C)[C@@H](CN(C)C(=O)C1CCCCC1)OCCCC[C@H](C)O2	none (no result: GDH-TPI counter-1, Y pestis TopoI, FBA Mtb inh, PrPC TRFRET)
CC1=C(C(=O)N2CCOCC2)C(c2ccccc2F)C2=C(CCCC2=O)N1 (configuration not stated)	FBA Mtb inh 28 | Mtb FBA inh conf 92 | GDH-TPI counter-2 61
COC(=O)c1ccccc1NC(=O)N1CCN(c2ccc(F)cc2)CC1	none
COc1ccccc1C1C2=C(CCCC2=O)N(CC(=O)O)C2=C1C(=O)CCC2	FBA Mtb inh 40.4 | Mtb FBA inh conf inactive | GDH-TPI counter-2 inactive
COCCCNC(=O)/C(C#N)=C/c1c(N2CCN(C)CC2)nc2c(C)cccn2c1=O	FBA Mtb inh 92 | Mtb FBA inh conf 56 | GDH-TPI counter-2 44
C[C@H](CO)N1C[C@H](C)[C@@H](CN(C)Cc2ccc(Cl)c(Cl)c2)Oc2ccc(NC(=O)CCN3CCOCC3)cc2CC1=O	none (no result: GDH-TPI counter-1, Y pestis TopoI, FBA Mtb inh, PrPC TRFRET)
COc1cccc(-c2nn(-c3ccc(C)cc3)cc2C(=O)NCC2CCCO2)c1 (configuration not stated)	none
Cc1nc2oc3c(NCc4ccccn4)ncnc3c2c2c1COC(C)(C)C2	FBA Mtb inh 94 (no result: TcdB inh) | Mtb FBA inh conf 86 | GDH-TPI counter-2 74
CC(=O)NN1C(=O)c2ccccc2NC1c1ccccn1 (configuration not stated)	FBA Mtb inh 27.3 (no result: TcdB inh) | Mtb FBA inh conf inactive | GDH-TPI counter-2 inactive | GDH-TPI DR 5.98
COc1ccc2oc(C(=O)OCC(=O)NC3CCCCC3)c(C)c2c1	FBA Mtb inh 39.0 | Mtb FBA inh conf 89.8 | GDH-TPI counter-2 78.3
CC=Cc1ccc2n(c1=O)C[C@H]1[C@H](CO)[C@@H](C(=O)NCc3ccncc3)N(Cc3ccncc3)[C@@H]21 (mixture of isomers)	none (no result: GDH-TPI counter-1, Y pestis TopoI, FBA Mtb inh, PrPC TRFRET)
COc1ccccc1N1C(=O)c2ccccc2NC1c1ccncc1 (configuration not stated)	none (no result: TcdB inh)
C=CCn1c(SCC(=O)NCc2ccc3c(c2)OCO3)nc2scc(-c3ccccc3)c2c1=O	none (no result: TcdB inh)
CCCCc1cc(=O)oc2cc(C)cc(OCC(=O)N3CCC(C(=O)O)(c4ccccc4)CC3)c12	FBA Mtb inh 62 | Mtb FBA inh conf 52 | GDH-TPI counter-2 34
CSc1ccccc1NC(=O)c1cc2c(=O)n3ccccc3nc2s1	none
